Compound activity (PubChem BioAssay)
BaF3 tox – reduces parental Ba/F3 cell viability, JAK2V617F counter-screen | 1.1% of 220,000 active | inhibition, % at 5.6 µM | CellTiter-Glo ATP luminescence | AID 1486;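 active means inhibition above a per-campaign cutoff, the mean inhibition of all tested compounds plus 3 SD, cut at about 27% in these data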
Ba/F3 V617F tox – loss of viability in JAK2V617F-driven Ba/F3 cells; Ba/F3 EpoR-JAK2V617F viability, ATP luminescence; inhibition, % at 5.6 µM; 1.1% of 220,000 active; AID 1446;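 active means inhibition above the campaign mean plus 3 SD over all tested compounds, cut at about 24% in these data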;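 further: cytokine-independent growth of Ba/F3 cells driven by EpoR plus mutant JAK2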
KLF5 inh – kruppel-like factor 5 inhibition; DLD-1 KLF5 promoter-luciferase reporter, luminescence; inhibition, % at 5 µM; 0.23% of 290,000 active; AID 1700;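 active means inhibition above a per-plate limit of that plate's mean compound inhibition plus 3 SD, cut at about 60% in these data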;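 further: higher means less KLF5 promoter-driven luciferase light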
aSyn UTR inh – 5' untranslated region of α-synuclein, MLPCN primary screen; alpha-synuclein 5'UTR reporter, inhibitor activity; 0.82% of 300,000 active; inhibition, % (tested at 7.5 µM); in the data active means inhibition above about 60%;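 further: H4 neuroglioblastoma cells stably carrying SNCA 5'UTR luciferase fusion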
APP transl inh – APP translation inhibition. inhibition, % at 2 µM. SH-SY5Y APP 5'UTR-luciferase reporter, luminescence. 0.82% of 190,000 active;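 active means inhibition above a set limit, derived from the sample mean plus 3 SD, cut at about 45% in these data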
IEC-6 cytotox – counter-screen for KLF5 inhibitors: cytotoxicity in IEC-6 cells; inhibition, % at 5 µM; 0.78% of 290,000 active; AID 1825; IEC-6 cytotoxicity, luminescence viability; in the data active means inhibition above about 22%
A number is an active result; n = inactive; x = not tested or not shown. Rows were chosen to be rich in hits. Some 2.2% of all compounds tested hit in one or more screens of this group.

SMILES	BaF3 tox	Ba/F3 V617F tox	KLF5 inh	aSyn UTR inh	APP transl inh	IEC-6 cytotox
CO/N=C\CC(=O)Nc1ccc(Oc2ccccc2)cc1	n	n	n	n	68	n
CCOC(=O)c1c(S(=O)(=O)NCC(=O)Nc2ccc(F)cc2F)c(C)n(C)c1C	x	x	n	n	x	n
Cc1cnc(NC(=O)c2ccc(OCC3CCCO3)cc2)s1 (stereo unspecified)	n	n	n	79	n	n
COc1cc(-c2noc(C)c2C#CCO)cc(OC)c1OC	x	x	n	n	x	n
COCCn1c(SCC(=O)N2CCCc3ccccc32)nc2ccccc2c1=O	60.2	n	n	n	n	n
CN(CC(=O)Nc1cccc(Cl)c1)S(=O)(=O)c1ccc2c(c1)n(C)c(=O)c(=O)n2C	x	x	n	n	x	n
CCOCCCNS(=O)(=O)c1ccc(NC(=O)Cc2c(F)cccc2Cl)cc1	n	n	n	n	n	n
O=C1[C@H](CC[C@H](O)c2ccc(F)cc2)[C@@H](c2ccc(O)cc2)N1c1ccc(F)cc1	n	n	n	n	x	n
O=C(c1nn2c(C(F)(F)F)cc(-c3cccs3)nc2c1Cl)N1CCCc2ccccc21	n	n	n	78	n	n
CC1(C)CC2(CCO1)OC(=O)CC2C(=O)Nc1ccccc1Cl (stereo unspecified)	90	n	n	n	n	n
O=C(O)c1ccccc1C(=O)Nc1ccc(Oc2ccccc2)cc1	n	n	n	n	x	n
Cc1sc2ncnc(NCCCn3ccnc3)c2c1C	n	n	n	n	n	n
Cc1nc(Nc2ccncc2)c2oc3ccccc3c2n1	n	n	n	n	n	n
Cc1ccccc1C(=O)NNC(=O)CCCCC(=O)NNC(=O)c1ccccc1C	x	x	x	n	x	x
CCN1/C(=C/C=C/C=C/c2sc3ccccc3[n+]2CC)Sc2ccccc21	48	51	n	126	82	n
C=CC[n+]1c(-c2ccc(Cl)cc2Cl)csc1Nc1c(C)n(C)n(-c2ccccc2)c1=O	n	n	n	n	n	n
NS(=O)(=O)c1ccc(CCNC(=O)CCCNC(=O)c2ccc(Cl)cc2)cc1	x	x	n	n	x	n
CN(C1=C(N2CCCCC2)C(=O)c2ccccc2C1=O)c1ccccc1	65.0	26.0	n	n	n	n
Cc1cc(C(=O)N/N=C/c2ccco2)c2ccccc2n1	n	n	n	n	n	n
CCOC(=O)c1cnc(N2CCN(c3ccccc3)CC2)[nH]c1=O	x	x	n	n	x	n
COc1ccc(-c2c[n+]3c(n2-c2ccccc2)CCCCC3)cc1	64.0	76.2	n	n	n	n
CCN(CC)c1ccc(/C=N/NC(=O)c2ccco2)c(O)c1	n	n	n	n	x	n
CCCc1cc(N2CCCC(C(=O)Nc3c(OC)cccc3OC)C2)n2ncnc2n1 (stereo unspecified)	n	n	n	n	50	n
COc1cccc(COc2ccc3c(C)cc(=O)oc3c2)c1	x	x	n	n	x	n
CC(=O)Oc1ccc(N2C(=O)c3cccc4c([N+](=O)[O-])ccc(c34)C2=O)cc1	x	x	n	n	x	n
SMILES	BaF3 tox	Ba/F3 V617F tox	KLF5 inh	aSyn UTR inh	APP transl inh	IEC-6 cytotox
CCOc1ccc2c(c1)[N+](C)(C)C(C)(C)C=C2C	60.5	54.1	n	n	n	n
N=c1ccn(Cc2ccc(Cl)cc2Cl)cc1	71	90	n	n	n	n
CN(C)C(CNC(=O)C1CCN(C(=O)/C=C/c2ccccc2)CC1)c1ccccc1 (stereo unspecified)	x	x	n	n	x	n
O=[N+]([O-])c1cccc(-c2c[n+]3c(n2-c2ccccc2)SCC3)c1	65	35	n	x	n	n
Cc1ccc(/C=N/NC(=O)Cc2ccc(Cl)cc2)c(O)c1	x	x	n	66	x	n
O=C(NC1CC1)C1=C[C@H](c2csc3ccccc23)C[C@H](OCCCCO)O1	n	n	n	n	n	n
[2H]C(CCOS(N)(=O)=O)c1ccc(C(C)(C)C)cc1 (stereo unspecified)	x	x	n	80	x	n
CC(c1ccccc1)C1CC(=O)N(Cc2ccccc2)C1=O (stereo unspecified)	n	n	n	n	n	n
CCOC(=O)c1c(C)[nH]c(C(=O)COC(=O)c2ccc(O)cc2)c1C	40.3	38.9	n	n	x	n
CC(C(=O)N1CCc2ccccc21)N1CCc2ccccc2C1 (stereo unspecified)	41.4	n	n	n	n	n
O=C(CCl)Nc1ccccc1Sc1ccc(Cl)cc1	n	n	n	93	x	n
O=C(C[n+]1cc(-c2ccc(Cl)cc2)n2c1CCCCC2)c1ccccc1	43.1	27.8	n	n	x	n
COc1ccc(C2c3ccc4ccccc4c3Oc3ncn(CCN4CCOCC4)c(=N)c32)cc1OC (stereo unspecified)	n	n	n	105	x	n
Cc1cccc([C@@H]2[C@@H]3C(=O)N(Cc4ccccc4)C(=O)[C@@H]3[C@]3(CC(C)C)C(=O)N(c4cccc(F)c4)C(=O)N23)c1	x	x	x	n	x	x
N=c1c2c(n(Cc3ccc(Cl)cc3)c3c1CCC3)CCC2	72.6	95.3	n	n	n	n
O=C(Nc1ccc(Cl)cn1)c1ccc([N+](=O)[O-])o1	n	n	n	n	47	n
C=CCC1(N(C(C)=O)c2ccccc2C)CCCCC1	n	n	n	n	n	n
CN(C)CCNC(=O)C12CC3(C)CC(C)(CC(C)(C3)C1)C2	59	n	n	n	n	n
COc1ccccc1C(=O)Nc1nc2ccc(S(C)(=O)=O)cc2s1	n	n	n	n	n	n
O=C(Cn1cnc2c(oc3nc4c(cc32)CCCC4)c1=O)Nc1cccc(Cl)c1	x	x	n	66	x	n
O=C(NCc1cccc(Br)c1)C1CC2Cn3c(nc4ccccc43)C2N1c1ccccc1 (stereo unspecified)	x	x	x	n	x	x
O=C(CCN1C(=O)c2ccccc2S1(=O)=O)Nc1ccc2c(c1)OCCO2	n	n	n	n	n	n
COc1ccc2c(c1)c(/C=N/Nc1nc3ccccc3[nH]1)c(C)n2C	53.0	n	n	n	x	n
O=C(NC1CCCCC1)c1cc(-c2cccs2)on1	x	x	n	n	x	n
CC[N+]1(CC)CC2=Cc3c(ccc4ccccc34)CC2C1 (stereo unspecified)	60.9	69.9	n	n	n	n
SMILES	BaF3 tox	Ba/F3 V617F tox	KLF5 inh	aSyn UTR inh	APP transl inh	IEC-6 cytotox
Cn1nnnc1NCc1cccc(Cl)c1Cl	n	n	n	n	n	n
CCc1ccc(/C=C2\SC(=S)N(CCC(=O)Nc3cc(C)on3)C2=O)cc1	n	n	n	69	n	n
COc1ccc(-c2nn(C)c(=O)c3ccccc23)cc1CNC(=O)NC1CCCCC1	n	n	n	n	n	n
C=CCN1c2ccccc2[C@]23C[C@@H](C(=O)OC)N(C(=O)NCCC)C2=NC(C(=O)OC)=C(C(=O)OC)[C@H]13	x	x	x	n	x	x
CC(=O)c1c(C)[nH]c(C(=O)Nc2cccc(S(=O)(=O)N(C)c3ccccc3)c2)c1C	n	n	n	n	n	n
Nc1ccc(Oc2cccc(Oc3ccc(N)cc3)c2)cc1	n	n	n	87.2	49.4	n
O=C(OCc1nc2ccccc2s1)C1CCN(S(=O)(=O)c2cccs2)CC1	96	n	n	n	n	n
